Molecules are shown by their SMILES. Records with an inconclusive call do not appear. The source made the active and inactive calls. Calls follow the shape of the dose curve; as a rule, active = well fitted cell-killing curve with a large enough effect; inconclusive = small, poorly fitted or top-dose-only effect, or effect the other way; inactive = no such curve, though single readings can be large or run the other way. Starred links: 1 amine or outer side, 2 acyl side, 3 side chain; linkers in the order of their positions; H or OH if unused. Positions of bridges follow the written chain, without caps; N, C: chain ends. Non-standard residues stand in square brackets, D forms with d. Residues, ends and D or L forms follow the SMILES beside them. Chains are numbered I, II in the order given. Actinocin(9to1) = Cc1c2oc3c(C)ccc(C(=O)[*:1])c3nc-2c(C(=O)[*:2])c(N)c1=O; NMeV = CN[CH](C(=O)O)C(C)C; Sar = CNCC(=O)O
Potency is read from the fitted curve at half-maximal effect.

The assay in a line: Quantitative High-Throughput drug screen in 47 multiple myeloma cell lines against the NCATS MIPE library collection: KMS21BM_JCRB cell viability assay (AID 1918974). The note with it: ATP luminescence, 48 h; viability: at 45.8 µM. From the text: PI: Beverly A. Mock Ph.D.
Laboratory of Cancer Biology and Genetics,
Center for Cancer Research, National Cancer Institute,
National Institute of Health, Bethesda, Maryland
Drug resistance and disease progression are common in multiple myeloma (MM) patients, underscoring the need for new therapeutic combinations. […] We hypothesized that effective combinations would reduce MYC expression and enhance p16 activity. […] These preclinical data identify potentially useful drug combinations for evaluation in drug-resistant MM and reveal potential mechanisms of combined drug sensitivity.
Described herein is the primary MIPE qHTS used to cherrypick compounds. Validated compounds were then further tested for potential synergistic activiy.
[1] Peat TJ, Gaikwad SM, Dubois W, Gyabaah-Kessie N, Zhang S, Gorjifard S, Phyo Z, Andres M, Hughitt VK, Simpson RM, Miller MA, Girvin AT, Taylor A, Williams D, D'Antonio N, Zhang Y, Rajagopalan A, Flietner E, Wilson K, Zhang X, Shinn P, Klumpp-Thomas C, McKnight C, Itkin Z, Chen L, Kazandijian D, Zhang J, Michalowski AM, Simmons JK, Keats J, Thomas CJ, Mock BA. Drug combinations identified by high-throughput screening promote cell cycle transition and upregulate Smad pathways in myeloma. Cancer Lett. 2023 Aug 1;568:216284. doi: 10.1016/j.canlet.2023.216284. Epub 2023 Jun 24. PMID: 37356470; PMCID: PMC10408729.
SEQUENCE No. (e.g., 1, 2, 3, etc.); […] (e.g., Cells, Incubation, Reagent, etc.); VALUE and DESCRIPTION.
1; Cells; 5 uL; white, solid bottom 1536-well Greiner assay plate.
2; Compounds; 23 nL; Kalypsis pin tool (Wako USA) equipped with a 1536-well pin head to transfer to the assay plates.
3; Incubation; 48 hours; 37C incubation.
4; Reagent;5uL; CellTiter Glo (Promega).
5; Detector; 425V; Luminescence; Viewlux PerkinElmer.
NOTES (numbers refer to Sequence numbers above)
1. The cell-based screening methods employed in this study were like those previously published. Briefly, the corresponding myeloma cell lines were screened in 1,536-well plates with 500 cells, 5-uL per well for inhibition of cell viability (assessed by measuring ATP levels with CellTiterGlo).
2. NCATS MIPE 4.0 library of approved and investigational drugs were added using the Kalypsis pin tool. Wells treated with DMSO only for 100% viability and media only wells for 0% viability were used as controls.
3. The assay plates were covered and incubated for 48 hours in a 37C, 5% CO2 incubator with controlled humidity.
4. After 48 hours, CellTilter-GloTM luminescent substrate mix (Promega) reagent was added to the assay plate and plates we incubated for 5 min at room temperature.
5. Signal was measured as median relative luminescence units on a ViewLux (PerkinElmer) multiplate reader.
[1] Heske CM, Davis MI, Baumgart JT, Wilson K, Gormally MV, Chen L, Zhang X, Ceribelli M, Duveau DY, Guha R, Ferrer M, Arnaldez FI, Ji J, Tran HL, Zhang Y, Mendoza A, Helman LJ, Thomas CJ. Matrix Screen Identifies Synergistic Combination of PARP Inhibitors and Nicotinamide Phosphoribosyltransferase (NAMPT) Inhibitors in Ewing Sarcoma. Clin Cancer Res. 2017 Dec 1;23(23):7301-7311. doi: 10.1158/1078-0432.CCR-17-1121. Epub 2017 Sep 12. PMID: 28899971; PMCID: PMC6636827.
`Nc1ccc(C(=O)Nc2cccc(-c3nc(N4CCOCC4)c4oc5ncccc5c4n3)c2)cn1`: the Potency was 10.5 µM (active).

For the molecule `CN[C@H]1[C@@H](O)[C@@H]2O[C@@H]3O[C@H](C)CC(=O)[C@]3(O)O[C@@H]2[C@@H](NC)[C@H]1O`, the Potency is 0.418 µM (active).

As to `NC(=NCCCCCCN=C(N)N=C(N)Nc1ccc(Cl)cc1)N=C(N)Nc1ccc(Cl)cc1`, the Potency is 7.43 µM (active).

As to `Cn1c(Nc2ccc(C(F)(F)F)cc2)nc2cc(Oc3ccnc(-c4ncc(C(F)(F)F)[nH]4)c3)ccc21`, the Potency was 5.9 µM (active).

Take `Cc1cnc(Nc2ccc(N3CCN(C)CC3)cc2)nc1Nc1cccc(S(=O)(=O)NC(C)(C)C)c1`: the Potency was 0.148 µM (active).

With `COc1ccc2c(c1OC)C(=O)OC2[C@H]1c2c(cc3c(c2OC)OCO3)CCN1C` (stereo not given in full), the Potency was 0.148 µM (active).

In the case of `N=c1ccn2c(n1)O[C@H]1[C@@H](O)[C@@H](CO)O[C@H]12`, the Potency was 2.96 µM (active).

As to `CC[C@H]1OC(=O)[C@H](C)[C@@H](O[C@H]2C[C@@](C)(OC)[C@@H](O)[C@H](C)O2)[C@H](C)[C@@H](O[C@@H]2O[C@@H](C)C[C@H](N(C)C)[C@@H]2O)[C@](C)(O)C[C@@H](C)C(=O)[C@H](C)[C@@H](O)[C@]1(C)O`, the Potency result was “inactive”.

With `NC(=O)N1CCC(CC(=O)N2CCC([C@H]3c4ncc(Br)cc4CCc4cc(Cl)cc(Br)c43)CC2)CC1`, the Potency was 13.2 µM (active).

On to `Cc1nc(NC(=O)N2CCC[C@@H]2C(N)=O)sc1-c1ccnc(C(C)(C)C(F)(F)F)c1`, for which the Potency entry was “inactive”.

For the molecule `CON=C(C(=O)N[C@@H]1C(=O)N2C(C(=O)O)=C(Cn3ccc(=N)n3CCO)CS[C@H]12)c1csc(N)n1`, the Potency result was “inactive”.

With `Cn1cc(C2=C(c3c4n(c5ccccc35)CCC(CN)C4)C(=O)NC2=O)c2ccccc21` (stereo not given), the Potency was 7.43 µM (active).

As for `O=C(Nc1nnc(-c2ccco2)o1)c1cc(-c2ccccc2)nc2ccccc12`, the Potency is 23.5 µM (active).

As for `CNC(=O)c1ccc(Nc2cc(Nc3ccccc3S(=O)(=O)C(C)C)c3cc[nH]c3n2)nc1`, the Potency is 0.418 µM (active).

On to `C#Cc1cccc(Nc2ncnc3cc(OCCOC)c(OCCO)cc23)c1`, for which the Potency is 0.132 µM (active).

`CCN(CC)CCNC(=O)c1c(C)[nH]c(C=C2C(=O)Nc3ccc(F)cc32)c1C`: the Potency is 0.762 µM (active).

For the molecule `C[N+](C)([O-])CCNc1ccc(NCC[N+](C)(C)[O-])c2c1C(=O)c1c(O)ccc(O)c1C2=O`, the Potency result is “inactive”.

With `CC[C@H](CC[C@@H](C)[C@H]1CC[C@H]2[C@@H]3CC=C4C[C@@H](O)CC[C@]4(C)[C@@H]3CC[C@]12C)C(C)C`, the Potency result is “inactive”.

On to `CC[C@@]1([C@@H]2O[C@@H]([C@H]3O[C@@](O)(CO)[C@H](C)C[C@H]3C)C[C@H]2C)CC[C@H]([C@]2(C)CC[C@]3(C[C@H](O)[C@@H](C)[C@@H]([C@@H](C)[C@@H](OC)[C@H](C)C(=O)O)O3)O2)O1`, for which the Potency is 0.144 µM (active).

With `CC(=CC(=O)Nc1ccccc1C(=O)O)c1ccc2ccccc2c1`, the Potency result is “inactive”.

Take `COc1cc2c(cc1OC)[C@@H]1C(=O)c3ccc4c(c3O[C@@H]1CO2)C=CC(C)(C)O4`: the Potency is 0.0662 µM (active).

As to `COc1cc(OC)cc(-c2ccc3ncc4ccc(=O)n(-c5ccc(N6CCNCC6)c(C(F)(F)F)c5)c4c3c2)c1`, the Potency was 5.26 µM (active).

For `C[C@]12CC[C@@H]3c4ccc(O)cc4CC[C@H]3[C@H]1CC[C@H]2O`, the Potency is 3.32 µM (active).

Take `COc1ccc(CCC(=O)c2c(O)cc(O[C@@H]3O[C@H](CO)[C@@H](O)[C@H](O)[C@@H]3O[C@@H]3O[C@@H](C)[C@H](O)[C@@H](O)[C@@H]3O)cc2O)cc1O`: the Potency result is “inactive”.

Regarding `NC(=O)Nc1cc(-c2ccc(CN3CCOCC3)cc2)sc1C(N)=O`, the Potency is 1.32 µM (active).

`CC(=O)O[C@H]1C[C@@H]2CC[C@H]3[C@H]4C[C@H]([N+]5(C)CCCCC5)[C@@H](OC(C)=O)[C@@]4(C)CC[C@@H]3[C@@]2(C)C[C@H]1N1CCCCC1`: the Potency entry was “inactive”.

Take `COC(=O)[C@H](CCCN=C(N)N)NS(=O)(=O)c1ccc(C)cc1`: the Potency result was “inactive”.

Consider `COc1cc([C@@H]2c3cc4c(cc3[C@@H](O[C@@H]3O[C@@H]5CO[C@@H](c6cccs6)O[C@@H]5[C@H](O)[C@@H]3O)[C@H]3COC(=O)[C@H]23)OCO4)cc(OC)c1O`, for which the Potency is 1.87 µM (active).

As to `O=C(O)c1ccc(Nc2ncc3c(n2)-c2ccc(Cl)cc2C(c2c(F)cccc2F)=NC3)cc1`, the Potency is 0.743 µM (active).

Turning to `Nc1ncn([C@@H]2O[C@H](CO)[C@@H](O)[C@@H]2O)c(=O)n1`, the Potency is 1.87 µM (active).

For the molecule `C=CC(=O)Nc1cccc(Nc2nc(NC3CCC(N(C)C)CC3)nc3c2ncn3C(C)C)c1` (stereo not given), the Potency was 0.0166 µM (active).

With `CCN(CC)Cc1ccc2cc(COC(=O)Nc3ccc(C(=O)NO)cc3)ccc2c1`, the Potency is 0.0418 µM (active).

In the case of `Cc1onc(-c2ccccc2)c1C(=O)N[C@@H]1C(=O)N2[C@@H](C(=O)O)C(C)(C)S[C@@H]12`, the Potency entry is “inactive”.

For the molecule `Cc1c2oc3c(C)ccc(C(=O)NC4C(=O)NC(C(C)C)C(=O)N5CCCC5C(=O)N(C)CC(=O)N(C)C(C(C)C)C(=O)OC4C)c3nc-2c(C(=O)NC2C(=O)NC(C(C)C)C(=O)N3CCCC3C(=O)N(C)CC(=O)N(C)C(C(C)C)C(=O)OC2C)c(N)c1=O` (stereo not given) (I: TVP[Sar][NMeV] / II: TVP[Sar][NMeV]; ester I:1-I:C, II:1-II:C; linker I:N-II:N via Actinocin(9to1); configuration not given here), the Potency result is “inactive”.

In the case of `CCOC(=O)[C@H](CCc1ccccc1)N[C@@H](C)C(=O)N1[C@@H](C(=O)O)C[C@H]2CCC[C@@H]21`, the Potency is 5.26 µM (active).

On to `Cn1cc(-c2cnn3c(N)c(Br)c([C@H]4CCCNC4)nc23)cn1`, for which the Potency is 0.833 µM (active).

Consider `O=C(CCCCCCC(=O)Nc1cccnc1)NO`, for which the Potency is 2.35 µM (active).

As for `CC(C(C)N1CC(=O)NC(=O)C1)N1CC(=O)NC(=O)C1` (stereo not given), the Potency was 0.332 µM (active).

With `COc1cc(C[C@@H](CO)[C@H](CO)Cc2ccc(O)c(OC)c2)ccc1O`, the Potency is 2.35 µM (active).

Take `Cc1ccc(O)c(C(CCN(C(C)C)C(C)C)c2ccccc2)c1` (stereo not given): the Potency was 9.35 µM (active).

The values are drawn from PubChem BioAssay (NCATS).
